# The supplement of paper PMC11001985
# Values without a mark were called inactive.
# Compound: C#CCNC(=O)CCSSCCC(=O)NCCc1ccc(C=O)c(C=O)c1
# Experiment: lysine labeling ratio R10:1 (500 µM / 50 µM probe), SILAC-ABPP in living cells; higher = lower intrinsic lysine reactivity toward the probe, active = 2 or less
# Details: HeLa; probe concentrations 500 vs 50 µM
# Summary of the method: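 Forward and reverse SILAC label swaps were used with living light and heavy HeLa cells in PBS at room temperature, which were given an alkyne-tagged, disulfide-linked lysine probe at 50 µM or 500 µM. R is the per-lysine filtered median high-probe/low-probe MS1 peptide ratio, with the median then taken across both swap directions. Values are limited to 20.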
# Sequence of UniProt P78371 (P78371 whole entry): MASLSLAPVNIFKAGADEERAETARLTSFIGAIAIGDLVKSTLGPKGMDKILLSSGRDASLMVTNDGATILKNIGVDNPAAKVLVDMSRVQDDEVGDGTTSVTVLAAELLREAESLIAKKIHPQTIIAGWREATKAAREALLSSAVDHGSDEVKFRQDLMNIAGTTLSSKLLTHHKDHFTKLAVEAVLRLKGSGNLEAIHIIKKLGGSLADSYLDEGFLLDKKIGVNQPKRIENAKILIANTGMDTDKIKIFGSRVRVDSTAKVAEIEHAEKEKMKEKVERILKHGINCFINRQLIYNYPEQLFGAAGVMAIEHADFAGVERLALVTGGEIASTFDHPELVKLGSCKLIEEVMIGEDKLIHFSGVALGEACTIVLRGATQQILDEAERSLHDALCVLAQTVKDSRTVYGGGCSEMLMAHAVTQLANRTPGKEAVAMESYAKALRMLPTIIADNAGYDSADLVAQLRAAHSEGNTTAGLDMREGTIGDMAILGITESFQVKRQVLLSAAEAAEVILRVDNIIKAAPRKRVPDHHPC
# Sequence of UniProt P35579 (P35579 whole entry): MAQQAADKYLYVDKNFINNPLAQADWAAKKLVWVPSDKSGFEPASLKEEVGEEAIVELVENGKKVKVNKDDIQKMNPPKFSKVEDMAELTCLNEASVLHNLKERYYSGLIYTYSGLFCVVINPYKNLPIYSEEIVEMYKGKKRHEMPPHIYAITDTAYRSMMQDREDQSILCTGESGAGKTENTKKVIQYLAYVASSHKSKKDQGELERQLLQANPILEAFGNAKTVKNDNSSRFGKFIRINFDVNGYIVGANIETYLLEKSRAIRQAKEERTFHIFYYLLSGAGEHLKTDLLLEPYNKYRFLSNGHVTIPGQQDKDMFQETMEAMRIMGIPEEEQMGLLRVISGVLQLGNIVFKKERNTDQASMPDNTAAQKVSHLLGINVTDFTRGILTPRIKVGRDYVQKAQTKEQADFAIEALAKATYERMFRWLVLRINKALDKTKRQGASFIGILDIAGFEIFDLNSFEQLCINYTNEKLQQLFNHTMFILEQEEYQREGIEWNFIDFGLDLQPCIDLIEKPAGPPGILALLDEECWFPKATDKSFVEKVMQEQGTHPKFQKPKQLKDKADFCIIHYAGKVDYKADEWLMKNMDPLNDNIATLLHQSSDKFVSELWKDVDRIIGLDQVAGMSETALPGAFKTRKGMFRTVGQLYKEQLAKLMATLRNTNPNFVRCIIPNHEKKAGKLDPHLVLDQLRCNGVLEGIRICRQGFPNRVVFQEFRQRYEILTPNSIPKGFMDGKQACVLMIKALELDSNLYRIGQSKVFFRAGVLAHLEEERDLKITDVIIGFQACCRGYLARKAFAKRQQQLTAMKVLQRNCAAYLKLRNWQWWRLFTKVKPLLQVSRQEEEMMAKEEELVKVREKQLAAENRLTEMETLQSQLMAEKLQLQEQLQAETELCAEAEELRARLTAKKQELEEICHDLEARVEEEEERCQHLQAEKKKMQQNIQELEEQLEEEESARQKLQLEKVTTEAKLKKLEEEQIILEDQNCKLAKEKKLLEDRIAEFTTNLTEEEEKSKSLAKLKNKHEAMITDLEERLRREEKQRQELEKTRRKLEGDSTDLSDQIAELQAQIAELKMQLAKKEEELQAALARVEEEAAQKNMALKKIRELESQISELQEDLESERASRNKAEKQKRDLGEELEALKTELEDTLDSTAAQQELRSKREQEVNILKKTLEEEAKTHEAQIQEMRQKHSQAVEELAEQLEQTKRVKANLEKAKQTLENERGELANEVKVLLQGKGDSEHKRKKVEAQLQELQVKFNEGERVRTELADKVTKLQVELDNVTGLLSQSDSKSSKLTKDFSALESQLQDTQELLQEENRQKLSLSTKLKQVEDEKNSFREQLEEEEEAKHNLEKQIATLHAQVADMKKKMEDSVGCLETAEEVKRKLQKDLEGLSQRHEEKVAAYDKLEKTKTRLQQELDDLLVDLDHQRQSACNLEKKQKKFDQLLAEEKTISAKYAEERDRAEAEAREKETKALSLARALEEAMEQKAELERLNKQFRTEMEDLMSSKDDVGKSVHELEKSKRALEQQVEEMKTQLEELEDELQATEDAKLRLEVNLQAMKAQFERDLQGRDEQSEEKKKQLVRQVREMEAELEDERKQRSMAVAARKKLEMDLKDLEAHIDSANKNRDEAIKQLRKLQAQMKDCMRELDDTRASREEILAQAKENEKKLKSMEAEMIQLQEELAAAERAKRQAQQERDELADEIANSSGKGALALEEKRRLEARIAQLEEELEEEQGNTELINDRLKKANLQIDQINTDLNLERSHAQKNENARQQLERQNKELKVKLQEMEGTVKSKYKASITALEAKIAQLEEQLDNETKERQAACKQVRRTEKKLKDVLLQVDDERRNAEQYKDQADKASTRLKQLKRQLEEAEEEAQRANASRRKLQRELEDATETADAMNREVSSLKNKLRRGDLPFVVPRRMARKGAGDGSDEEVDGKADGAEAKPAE
# Sequence of UniProt P17987 (P17987 whole entry): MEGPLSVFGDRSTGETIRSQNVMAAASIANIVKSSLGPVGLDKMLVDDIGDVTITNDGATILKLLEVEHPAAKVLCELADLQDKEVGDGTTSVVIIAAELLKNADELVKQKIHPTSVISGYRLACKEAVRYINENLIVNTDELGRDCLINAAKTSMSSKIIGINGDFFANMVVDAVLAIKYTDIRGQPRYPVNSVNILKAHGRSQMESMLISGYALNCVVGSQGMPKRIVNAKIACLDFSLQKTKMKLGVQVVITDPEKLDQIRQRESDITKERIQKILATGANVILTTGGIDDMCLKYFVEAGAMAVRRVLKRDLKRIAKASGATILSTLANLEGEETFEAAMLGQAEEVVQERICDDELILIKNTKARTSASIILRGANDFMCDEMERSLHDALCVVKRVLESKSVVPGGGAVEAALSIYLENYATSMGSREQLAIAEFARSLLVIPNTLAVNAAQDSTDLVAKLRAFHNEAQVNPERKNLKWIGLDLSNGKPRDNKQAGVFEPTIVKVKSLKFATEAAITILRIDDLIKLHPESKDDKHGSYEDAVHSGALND
# Sequence of UniProt Q9NZV1 (Q9NZV1 whole entry): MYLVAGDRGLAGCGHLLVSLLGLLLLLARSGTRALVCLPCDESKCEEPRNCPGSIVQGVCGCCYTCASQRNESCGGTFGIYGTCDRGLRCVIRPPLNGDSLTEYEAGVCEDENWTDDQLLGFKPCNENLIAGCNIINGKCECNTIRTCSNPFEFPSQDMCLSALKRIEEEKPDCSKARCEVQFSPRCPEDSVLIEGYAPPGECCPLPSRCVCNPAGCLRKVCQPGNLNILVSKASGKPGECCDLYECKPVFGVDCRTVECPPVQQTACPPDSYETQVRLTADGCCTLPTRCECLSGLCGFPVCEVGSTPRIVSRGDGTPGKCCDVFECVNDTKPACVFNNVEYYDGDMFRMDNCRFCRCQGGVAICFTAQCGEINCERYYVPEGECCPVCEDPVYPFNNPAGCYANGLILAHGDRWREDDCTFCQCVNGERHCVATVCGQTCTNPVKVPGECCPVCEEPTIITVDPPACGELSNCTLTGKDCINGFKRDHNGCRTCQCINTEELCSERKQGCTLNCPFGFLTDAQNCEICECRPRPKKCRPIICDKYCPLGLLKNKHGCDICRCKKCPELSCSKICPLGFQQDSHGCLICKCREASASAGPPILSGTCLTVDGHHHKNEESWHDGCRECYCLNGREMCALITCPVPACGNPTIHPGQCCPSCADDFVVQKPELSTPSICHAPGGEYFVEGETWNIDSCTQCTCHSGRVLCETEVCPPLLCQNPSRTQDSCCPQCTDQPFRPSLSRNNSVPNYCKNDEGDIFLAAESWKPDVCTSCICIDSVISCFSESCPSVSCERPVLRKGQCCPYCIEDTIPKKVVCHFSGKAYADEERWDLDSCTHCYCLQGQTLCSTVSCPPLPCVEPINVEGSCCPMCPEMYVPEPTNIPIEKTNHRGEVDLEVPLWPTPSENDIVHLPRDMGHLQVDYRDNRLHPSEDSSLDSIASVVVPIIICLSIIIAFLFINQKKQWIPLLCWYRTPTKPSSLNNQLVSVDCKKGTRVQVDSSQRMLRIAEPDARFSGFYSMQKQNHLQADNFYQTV
# Sequence of UniProt Q01813 (Q01813 whole entry): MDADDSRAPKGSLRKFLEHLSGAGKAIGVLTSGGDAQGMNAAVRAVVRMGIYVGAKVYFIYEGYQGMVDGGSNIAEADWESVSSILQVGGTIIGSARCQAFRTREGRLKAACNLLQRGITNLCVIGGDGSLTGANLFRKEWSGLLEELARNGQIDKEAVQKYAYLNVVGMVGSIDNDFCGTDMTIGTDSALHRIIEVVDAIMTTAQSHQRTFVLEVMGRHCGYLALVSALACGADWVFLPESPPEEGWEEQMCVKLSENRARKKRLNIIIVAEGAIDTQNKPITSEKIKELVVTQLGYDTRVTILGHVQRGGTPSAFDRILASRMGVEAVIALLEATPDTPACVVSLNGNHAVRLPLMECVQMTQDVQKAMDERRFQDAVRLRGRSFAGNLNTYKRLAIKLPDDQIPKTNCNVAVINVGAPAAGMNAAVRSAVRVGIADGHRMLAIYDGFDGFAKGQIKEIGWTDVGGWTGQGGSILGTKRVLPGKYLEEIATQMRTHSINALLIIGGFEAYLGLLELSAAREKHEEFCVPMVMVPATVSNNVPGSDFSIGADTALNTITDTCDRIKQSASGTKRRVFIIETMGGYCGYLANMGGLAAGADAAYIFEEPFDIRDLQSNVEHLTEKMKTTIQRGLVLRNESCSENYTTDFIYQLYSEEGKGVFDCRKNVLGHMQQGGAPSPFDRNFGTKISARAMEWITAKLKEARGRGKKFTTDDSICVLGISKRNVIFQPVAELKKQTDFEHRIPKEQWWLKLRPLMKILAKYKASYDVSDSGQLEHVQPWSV
# Sequence of UniProt P23284 (P23284 whole entry): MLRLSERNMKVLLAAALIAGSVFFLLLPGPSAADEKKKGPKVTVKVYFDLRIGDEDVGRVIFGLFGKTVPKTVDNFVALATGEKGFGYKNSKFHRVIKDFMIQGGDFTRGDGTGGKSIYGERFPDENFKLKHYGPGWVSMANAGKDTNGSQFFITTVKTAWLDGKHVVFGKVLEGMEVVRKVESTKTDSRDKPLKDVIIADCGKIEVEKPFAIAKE
row,Target,lysine labeling ratio R10:1
1,PTPRS (lysine site: K379) (UniProt Q13332),2.21
2,UniProt Q15149 (lysine site: K1150),3.29
3,UniProt P55072 (lysine site: K148),5.57
4,PFKP (lysine site: K688) (UniProt Q01813),1.74 (active)
5,AGRN (lysine site: K1589) (UniProt O00468),5.07
6,CD151 (lysine site: K186) (UniProt P48509),6.68
7,LPL (lysine site: K129) (UniProt P06858),1.65 (active)
8,DDX3X (lysine site: K66) (UniProt O00571),1.78 (active)
9,SRP14 (lysine site: K55) (UniProt P37108),1.02 (active)
10,CRIM1 (lysine site: K171) (UniProt Q9NZV1),2.01
11,RPS27A (lysine site: K113) (UniProt P62979),1.38 (active)
12,FLNB (lysine site: K697) (UniProt O75369),2.95
13,SLC39A6 (lysine site: K164) (UniProt Q13433),7.08
14,UniProt Q9H336 (lysine site: K242),2.36
15,MAP4 (lysine site: K933) (UniProt P27816),1.9 (active)
16,UniProt Q15149 (lysine site: K1401),3.7
17,DCTN2 (lysine site: K175) (UniProt Q13561),2.59
18,HSPA9 (lysine site: K567) (UniProt P38646),2.96
19,UniProt P46781 (lysine site: K30),1.01 (active)
20,TCP1 (lysine site: K400) (UniProt P17987),2.68

row,Target,lysine labeling ratio R10:1
1,UniProt P06576 (lysine site: K522),3.5
2,CCT2 (lysine site: K154) (UniProt P78371),3.78
3,CCT2 (lysine site: K522) (UniProt P78371),3.39
4,MYH9 (lysine site: K1669) (UniProt P35579),5.57
5,ANXA3 (lysine site: K154) (UniProt P12429),3.32
6,GALNT2 (lysine site: K103) (UniProt Q10471),2.75
7,GSN (lysine site: K245) (UniProt P06396),4.08
8,CCT5 (lysine site: K399) (UniProt P48643),2.73
9,ATAD3B (lysine site: K135) (UniProt Q5T9A4),2.68
10,TSPAN3 (lysine site: K110) (UniProt O60637),4.07
11,AHNAK (lysine site: K130) (UniProt Q09666),1.37 (active)
12,TFRC (lysine site: K161) (UniProt P02786),6.73
13,NENF (lysine site: K136) (UniProt Q9UMX5),0.955 (active)
14,ACTN4 (lysine site: K760) (UniProt O43707),4.05
15,CD9 (lysine site: K133) (UniProt P21926),5.95
16,EZR (lysine site: K438) (UniProt P15311),3.51
17,PPIB (lysine site: K116) (UniProt P23284),6.61
18,MCAM (lysine site: K153) (UniProt P43121),4.14
19,CDCP1 (lysine site: K413) (UniProt Q9H5V8),1.38 (active)
20,PDIA3 (lysine site: K274) (UniProt P30101),3.59
